Source: PubChem BioAssay (NCATS)
Where “and” joins values, the source holds several entries; their conditions need not be identical. Equal entries are not always repeated. Inconclusive results are not listed. A structure can be active in one record and inactive in another. Calls of active or inactive are those of the source. Calls come from the whole dose curve; as a rule, active = well fitted inhibition curve with a large enough effect; inconclusive = small, poorly fitted or top-dose-only effect; inactive = flat fitted curve, though single readings scatter.

How the values were obtained:
W2 = assay: qHTS profiling for inhibitors of Plasmodium falciparum proliferation (AID 504749); details: P. falciparum in erythrocytes, SYBR Green DNA, 72 h; series mostly up to 28.7 µM
Summary of the method: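 Fluorescence of SYBR Green-bound parasite DNA, read at 485/535 nm, served as the growth measure. Infected erythrocytes were cultured with compound 72 h; artemisinin (0.29 uM) and DMSO wells defined the normalization range.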

CRL-7250 = normal cell line; assay: Cytotoxic Profiling of Annotated Libraries Using Quantitative High-Throughput Screening (AID 1296008); details: Five cell lines viability, CellTiter-Glo ATP luminescence, 48-72 h; max response: stronger effect = lower value; for max response: % is set by controls: 0 for no effect and ±100 for the full control effect
Summary of the method: (§1)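 Compounds were pin-transferred onto cells and incubated 48 or 72 hr at 37 degree Celsius, 95% humidity. CellTiter-Glo was added, plates sat 10 min at room temperature, then ATP-coupled luminescence was imaged as the viability read-out.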

HEK293 = assay: as above; details: Five cell lines viability, CellTiter-Glo ATP luminescence, 48-72 h; max response: stronger effect = lower value
Summary of the method: as §1

HaCat [1] = assay: as above; details: Five cell lines viability, CellTiter-Glo ATP luminescence, 48-72 h; max response: stronger effect = lower value
Summary of the method: as §1

KB-3-1 = assay: as above; details: Five cell lines viability, CellTiter-Glo ATP luminescence, 48-72 h; max response: stronger effect = lower value
Summary of the method: as §1

NIH3T3 = assay: as above; details: Five cell lines viability, CellTiter-Glo ATP luminescence, 48-72 h; max response: stronger effect = lower value
Summary of the method: as §1

MCC-13 = assay: qHTS assay to identify novel small-molecules to repurpose for Merkel cell carcinoma treatment (AID 1296009); details: MCC and control cell lines, CellTiter-Glo viability, 72 h; series mostly up to 46 µM
Summary of the method: (§2)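 Luminescence from CellTiter-Glo, read 10 min after addition at room temperature, reported viability following a 72 hr, 37 degree celsius treatment with NPC or MIPE compounds in titration; values normalized to plate controls.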

MCC-26 = assay: as above; details: MCC and control cell lines, CellTiter-Glo viability, 72 h; series mostly up to 46 µM
Summary of the method: as §2

HACAT [2] = assay: as above; details: MCC and control cell lines, CellTiter-Glo viability, 72 h; series mostly up to 44.8 µM
Summary of the method: as §2

HEK293T = assay: as above; details: MCC and control cell lines, CellTiter-Glo viability, 72 h; at 44.8 µM (top of the series) unless noted
Summary of the method: as §2
Note: nearly all actives have a fitted effect of over 60% in size.
Potency is the fitted concentration of half-maximal effect.

CCOC(=O)Nc1ccc(NCc2ccc(F)cc2)nc1N
active: Potency (W2) 3.79 µM
inactive: max response (CRL-7250) -7.5% and -7.01% | max response (HEK293) -4.26% | max response (HaCat [1]) -2.04% and -3.24% | max response (KB-3-1) -2.17% and -13.9% and -5.9% | max response (NIH3T3) 4.91% | outcome (NIH3T3) | Potency (MCC-13)

COC(=O)Nc1nc2ccc(C(=O)c3cccs3)cc2[nH]1
inactive: max response (HaCat [1]) 3.37% and -11.6%
active: Potency (CRL-7250) 46.9 nM and 188 nM | Potency (HEK293) 0.0944 µM | Potency (KB-3-1) 16.6 nM and 231 nM | Potency (NIH3T3) 168 nM | Potency (MCC-13) 148 nM and 266 nM | Potency (MCC-26) 0.132 µM

CCCCc1oc2ccccc2c1C(=O)c1cc(I)c(OCCN(CC)CC)c(I)c1
active: Potency (W2) 4.26 µM | Potency (HEK293) 23.5 µM
inactive: max response (CRL-7250) -7.04% and -18.2% | outcome (HaCat [1]) | max response (KB-3-1) -16.7% and -5.99% and -5.01% | max response (NIH3T3) -21.3% and -20.5% | outcome (HACAT [2]) | Potency (MCC-13)

Clc1ccc2c(c1)C(N1CCNCC1)=Nc1ccccc1O2
active: Potency (W2) 5.36 µM | Potency (HEK293) 20.6 µM
inactive: max response (CRL-7250) -6.06% and -6.64% and -8.49% | outcome (HaCat [1]) | max response (KB-3-1) 6.74% and 1.6% | max response (NIH3T3) 4.64% and 1.82% and -2.71% | outcome (HACAT [2]) | Potency (MCC-13)

CN(C)CCOC(c1ccccc1)c1ccccc1
inactive: max response (CRL-7250) -3.47% and -12.2% | outcome (HEK293) | outcome (HaCat [1]) | max response (KB-3-1) 4.19% and -2.75% | outcome (KB-3-1) | outcome (NIH3T3) | outcome (HACAT [2]) | outcome (HEK293T) | Potency (MCC-13) | Potency (MCC-26)
active: Potency (W2) 0.953 µM

Clc1ccc(C(c2ccccc2Cl)C(Cl)Cl)cc1 (stereo not drawn)
inactive: max response (CRL-7250) -3.27% | max response (HEK293) -1.26% | max response (HaCat [1]) -1.22% | outcome (HaCat [1]) | max response (KB-3-1) -10.1% and -1.61% | max response (NIH3T3) -2.6% and -1.15% | outcome (HACAT [2]) | Potency (MCC-13)

Nc1nc2c(ncn2COC(CO)CO)c(=O)[nH]1
active: Potency (HEK293) 0.132 µM
inactive: Potency (W2) | max response (CRL-7250) 1.91% | max response (HEK293) -8.08% | max response (HaCat [1]) -15.7% | max response (KB-3-1) 5.82% | max response (NIH3T3) -3.13% | Potency (MCC-26)
inactive and 20.9 µM (active): Potency (MCC-13)

NS(=O)(=O)c1cc2c(cc1Cl)NCNS2(=O)=O
inactive: Potency (W2) | outcome (CRL-7250) | outcome (HEK293) | max response (HaCat [1]) 0.753% | outcome (HaCat [1]) | max response (KB-3-1) 23% and 9.86% | max response (NIH3T3) -2.86% and -1.17% | outcome (HACAT [2]) | outcome (HEK293T) | Potency (MCC-13)

CC(CCc1ccc(O)cc1)NCCc1ccc(O)c(O)c1 (stereo not drawn)
active: Potency (CRL-7250) 23.7 µM
inactive: max response (HEK293) -19% | max response (HaCat [1]) 0.349% | outcome (HaCat [1]) | max response (KB-3-1) -2.1% | max response (NIH3T3) -1.03% and 1.16% | outcome (HACAT [2]) | Potency (MCC-13) | Potency (MCC-26)

CN(CCOc1ccc(NS(C)(=O)=O)cc1)CCc1ccc(NS(C)(=O)=O)cc1
inactive: Potency (W2) | outcome (CRL-7250) | outcome (HEK293) | max response (HaCat [1]) 2.47% | outcome (HaCat [1]) | max response (KB-3-1) -3.43% | outcome (NIH3T3) | outcome (HACAT [2]) | outcome (HEK293T) | Potency (MCC-13) | Potency (MCC-26)

CC(COc1ccccc1)N(CCCl)Cc1ccccc1 (stereo not drawn)
active: Potency (W2) 6.01 µM

CC(C)NCC(O)c1ccc(O)c(O)c1 (stereo not drawn)
inactive: Potency (W2) | max response (CRL-7250) 0.851% | max response (HaCat [1]) 3.14% and -18% | max response (KB-3-1) 0.229% | max response (NIH3T3) -0.342% and -6.04% | Potency (MCC-13) | Potency (MCC-26)

CS(=O)(=O)CCNCc1ccc(-c2ccc3ncnc(Nc4ccc(OCc5cccc(F)c5)c(Cl)c4)c3c2)o1
inactive: Potency (W2) | outcome (CRL-7250) | max response (KB-3-1) 0.0192% | max response (NIH3T3) -52.4% | Potency (MCC-13) | Potency (MCC-26)
active: Potency (HEK293) 4.18 µM and 6.68 µM and 9.2 µM | Potency (HaCat [1]) 46.9 nM and 266 nM

Clc1ccccc1C(c1ccccc1)(c1ccccc1)n1ccnc1
active: Potency (W2) 0.405 µM | Potency (HEK293) 20.9 µM
inactive: max response (CRL-7250) -11.6% and -17.2% | max response (HaCat [1]) -12.4% and -20.3% | max response (KB-3-1) -12.5% | Potency (MCC-13)

CC(C(=O)O)c1cccc(C(=O)c2ccccc2)c1 (stereo not drawn)
inactive: outcome (HACAT [2]) | Potency (MCC-13) | Potency (MCC-26)

CC(C)C(=O)Nc1ccc([N+](=O)[O-])c(C(F)(F)F)c1
inactive: Potency (W2) | max response (CRL-7250) -19.8% | outcome (HaCat [1]) | max response (KB-3-1) -17.3% and -13.1% | max response (NIH3T3) -15.1% | outcome (NIH3T3) | outcome (HACAT [2]) | Potency (MCC-13) | Potency (MCC-26)

Cc1cn([C@H]2C[C@H](N=[N+]=[N-])[C@@H](CO)O2)c(=O)[nH]c1=O
inactive: Potency (W2)

O=c1[nH]cc(F)c(=O)[nH]1
active: Potency (HEK293) 11.8 µM | Potency (NIH3T3) 3.76 µM and 2.96 µM
inactive: max response (KB-3-1) 22.7% and -20.8% | Potency (MCC-13) | Potency (MCC-26)

Cn1c(=O)c2[nH]cnc2n(C)c1=O
inactive: Potency (W2)

COc1cc2nc(N3CCN(C(=O)C4COc5ccccc5O4)CC3)nc(N)c2cc1OC (stereo not drawn)
inactive: max response (HaCat [1]) -6.13% | outcome (HaCat [1]) | max response (KB-3-1) 19.6% and -6.62% | max response (NIH3T3) -16.5% | outcome (NIH3T3) | outcome (HACAT [2]) | Potency (MCC-13)

COc1cc2nc(N3CCN(C(=O)c4ccco4)CC3)nc(N)c2cc1OC
inactive: max response (HaCat [1]) -3.1% | max response (NIH3T3) -23.2% | Potency (MCC-13) | Potency (MCC-26)

CN(C)CCCN1c2ccccc2CCc2ccc(Cl)cc21
inactive: max response (CRL-7250) -24.3% | outcome (HaCat [1]) | max response (NIH3T3) -22.1% | outcome (HACAT [2]) | Potency (MCC-13) | Potency (MCC-26)
active: Potency (W2) 1.9 µM | Potency (HEK293) 13.2 µM and 8.41 µM

Cc1cn([C@H]2C=C[C@@H](CO)O2)c(=O)[nH]c1=O
inactive: Potency (W2) | max response (CRL-7250) -12.9% and -2.54% | max response (HEK293) -0.556% and 1.63% | max response (HaCat [1]) 4.4% and -10.3% | outcome (KB-3-1) | max response (NIH3T3) 1.04% and -9.57% | Potency (MCC-13) | Potency (MCC-26)

CN(Cc1cnc2nc(N)nc(N)c2n1)c1ccc(C(=O)N[C@@H](CCC(=O)O)C(=O)O)cc1
inactive: Potency (MCC-26)
active: Potency (CRL-7250) 0.119 µM | Potency (HEK293) 29.9 nM and 33.2 nM | Potency (HaCat [1]) 0.418 µM | Potency (KB-3-1) 37.2 nM | Potency (NIH3T3) 266 nM and 332 nM

CC1(CN2CCC(n3c(=O)[nH]c4ccccc43)CC2)OCc2ccccc2-n2cccc21 (stereo not drawn)
active: Potency (W2) 7.57 µM
inactive: max response (CRL-7250) -0.873% and 0.74% | max response (HaCat [1]) -8% | outcome (HaCat [1]) | max response (KB-3-1) -2.15% and -10% | max response (NIH3T3) -0.569% and -13.1% | outcome (HACAT [2]) | Potency (MCC-13) | Potency (MCC-26)

COc1ccccc1OCCNCC(O)COc1cccc2[nH]c3ccccc3c12 (stereo not drawn)
inactive: max response (CRL-7250) 3.53% and -0.382% | max response (HaCat [1]) -11.1% | outcome (HaCat [1]) | max response (KB-3-1) 1.19% and -0.545% | max response (NIH3T3) -1.47% and -25.5% | outcome (HACAT [2]) | Potency (MCC-13) | Potency (MCC-26)
active: Potency (W2) 4.78 µM

CNCCCC12CCC(c3ccccc31)c1ccccc12
inactive: max response (HaCat [1]) -20.8% and 4.86% | max response (KB-3-1) 3.46% | Potency (MCC-13) | Potency (MCC-26)
active: Potency (W2) 6.01 µM | Potency (HEK293) 11.9 µM and 16.6 µM

CCC1(c2ccccc2)C(=O)NCNC1=O
inactive: Potency (W2)

Nc1c2c(nc3ccccc13)CCCC2
active: Potency (HaCat [1]) 26.4 µM
inactive: outcome (CRL-7250) | outcome (HaCat [1]) | outcome (KB-3-1) | outcome (NIH3T3) | outcome (HACAT [2]) | Potency (MCC-13)

Cn1c(=O)c2c(ncn2C)n(C)c1=O
inactive: Potency (W2) | max response (CRL-7250) 0.692% and -3.54% | max response (HEK293) -13.2% and 0.976% | max response (HaCat [1]) 1.8% and -12.8% | max response (KB-3-1) 3.75% | max response (NIH3T3) -9.99% and -2.17% | Potency (MCC-13) | Potency (MCC-26)

O=C(c1ccc(OCCN2CCCCC2)cc1)c1c(-c2ccc(O)cc2)sc2cc(O)ccc12
active: Potency (W2) 3.01 µM | Potency (HaCat [1]) 16.8 µM | Potency (NIH3T3) 18800 nM
inactive: outcome (CRL-7250) | outcome (HaCat [1]) | max response (KB-3-1) -14.1% and -7.5% | max response (NIH3T3) -12.5% | outcome (HACAT [2]) | Potency (MCC-13) | Potency (MCC-26)
